12-LOX inh: Primary qHTS assay for inhibitors of human arachidonate 12S-lipoxygenase (ALOX12): Round 2; Polyunsaturated fatty acid lipoxygenase ALOX12 (Homo sapiens), P18054; purified 12hLO, xylenol orange hydroperoxide absorbance; Potency, µM (series often up to 108 µM), inactives show top-dose activity change, negative = inhibition, hits mostly inhibitors; 580,000 compounds, 1.1% hits; note: potency is the fitted concentration of half-maximal effect
Target sequence (P18054 whole entry, looked up): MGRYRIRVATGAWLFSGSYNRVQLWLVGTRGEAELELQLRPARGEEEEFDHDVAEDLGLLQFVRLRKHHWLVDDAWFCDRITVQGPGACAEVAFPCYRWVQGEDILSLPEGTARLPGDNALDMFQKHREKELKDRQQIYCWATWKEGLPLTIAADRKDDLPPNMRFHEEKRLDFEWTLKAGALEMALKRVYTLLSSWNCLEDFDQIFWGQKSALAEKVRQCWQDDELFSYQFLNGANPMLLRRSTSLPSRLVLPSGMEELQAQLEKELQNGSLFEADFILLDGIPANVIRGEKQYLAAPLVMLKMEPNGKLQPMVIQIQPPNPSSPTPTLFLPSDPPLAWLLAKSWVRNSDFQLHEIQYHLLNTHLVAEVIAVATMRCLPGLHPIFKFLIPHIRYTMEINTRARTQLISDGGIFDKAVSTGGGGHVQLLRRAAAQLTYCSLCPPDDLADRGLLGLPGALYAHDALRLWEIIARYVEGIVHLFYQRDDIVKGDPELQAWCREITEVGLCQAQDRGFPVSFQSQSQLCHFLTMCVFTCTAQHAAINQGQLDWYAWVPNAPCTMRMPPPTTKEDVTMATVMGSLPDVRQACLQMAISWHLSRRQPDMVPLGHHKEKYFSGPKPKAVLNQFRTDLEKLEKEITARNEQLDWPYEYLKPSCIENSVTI
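Purified human 12hLO (150 nM final) in 25 mM Hepes, 0.01% Triton X-100, pH 7.0 was preincubated 15 min at room temperature with compound. Then 40 uM arachidonic acid was added, 30 min. Hydroperoxide was read by Fe-XO absorbance ratio 573/405 nm.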
HT1080 IDH1KD tx: qHTS for induction of synthetic lethality in tumor cells producing 2HG: qHTS for the HT-1080-IDH1KD cell line. HT-1080 IDH1 knockdown viability, ATP luminescence, 48 h. Potency, µM (top dose mostly 46.1 µM), inactives show at the top dose activity, negative = toxicity, actives largely listed as cytotoxic. 360,000 compounds, 2% hits;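 note: potency is the fitted concentration of half-maximal effect; 0% = DMSO wells and -100% = cell-free medium wells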
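After a 2 h attachment period, IDH1KD HT-1080 cells took pin-transferred compound for 48 h at 37 °C; ATP-based luminescence after 10 min room-temperature reagent incubation reported viability.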
DT40 TDP1 no CPT: qHTS for Inhibitors of human tyrosyl-DNA phosphodiesterase 1 (TDP1): qHTS in cells in absence of CPT | DT40 Tdp1-/- hTDP1 cells, no CPT, ATP luminescence, 48 h | Potency, µM (titrated, usually from 46.2 µM), for inactives: at the highest dose activity change, negative = growth inhibition, hits mostly inhibitors | 420,000 compounds, 15% hits | AID 686978, 2013; note: potency is the fitted concentration of half-maximal effect; nearly all actives have a fitted effect of over 55% in size
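Cells were dispensed at 400 per well, compounds added by pin tool, plates incubated ≥48 hr at 37 °C, then CellTiter-Glo added for 30 min at room temperature before luminescence reading. Line: DT40 Tdp1-/- complemented with hTDP1; camptothecin omitted.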
IL-1B inflam inh: qHTS for Inhibitors of Inflammasome Signaling: IL-1-beta AlphaLISA Primary Screen; 360,000 compounds, 4.7% hits; THP-1 LPS/ATP IL-1B secretion, AlphaLISA, 16 h; stronger effect = lower value; activity change, % at 57.5 µM; AID 743279, 2014; in the data active = activity change below about -50%; inconclusive = mostly about -30% to -49%
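THP-1 cells pretreated 1 hr with compounds (up to 57.5 uM final), then stimulated with LPS (250 ng/mL final) plus ATP (1.25 mM final); secreted IL-1B measured by AlphaLISA after 16 hr, decreased signal indicating inhibition.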
TDP1 cell CPT: qHTS for Inhibitors of human tyrosyl-DNA phosphodiesterase 1 (TDP1): qHTS in cells in presence of CPT; AID 686979, 2013; chicken DT40 Tdp1-/-;hTDP1 cells + 20 nM CPT, ATP luminescence, 48 h; Potency, µM (doses to about 46.2 µM), inactives show at the top dose activity change, negative = growth inhibition, actives largely listed as inhibitors; 420,000 compounds, 12% hits; note: potency is the fitted concentration of half-maximal effect; nearly all actives have a fitted effect of over 55% in size
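Cell growth measured by CellTiter-Glo luminescence after a minimum 48 h, 37 C compound exposure with 20 nM CPT in Tdp1-knockout DT40 cells stably expressing hTDP1, seeded 400/well; qHTS titration format.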
HT1080-NT tox: qHTS for induction of synthetic lethality in tumor cells producing 2HG: qHTS for the HT-1080-NT fibrosarcoma cell line. HT-1080-NT fibrosarcoma viability, CellTiter-Glo ATP luminescence, 48 h. Potency, µM (series often up to 46.1 µM), without a hit: at the highest dose activity, negative = less viability, actives largely listed as cytotoxic. 360,000 compounds, 1.6% hits;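 note: NT is the 2HG producing partner of a matched IDH1 knockdown line; potency is the fitted concentration of half-maximal effect; 0% = DMSO-treated cells and -100% = media-only wells without cells; nearly all actives have a fitted effect of over 55% in size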
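Read-out is CellTiter-Glo luminescence after 10 minutes at room temperature, following 48 hours' compound treatment of HT-1080-NT cells (750 cells/well, RPMI, 5% FBS, 37 degrees C).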
Starred values were filed as active, the others as inactive; ? = inconclusive; . = not tested or not shown; [ ] = another dose, or the depositor's remark. The sample as a whole holds a higher share of hits than the screen did. Unless noted, calls come from the whole dose curve; as a rule, active = well fitted curve in the direction sought with a large enough effect; inconclusive = small, poorly fitted or top-dose-only effect, or another doubt; inactive = no such curve, though single readings can be large; an effect the other way counts as inactive or inconclusive. Unless noted, % is set by controls: 0 for no effect and ±100 for the full control effect.

SMILES	12-LOX inh	HT1080 IDH1KD tx	DT40 TDP1 no CPT	IL-1B inflam inh	TDP1 cell CPT	HT1080-NT tox
Nc1sc(Cc2ccccc2)cc1C(=O)NC1CCCCC1	-22%	-15%	15µM*	-18	?	-11%
O=C(NCc1ccccc1)N1CCN(c2ccc(Cl)c(Cl)c2)CC1	4%	?	5.8µM*	39	18µM*	?
CCOc1ccc(C(=O)N2N=C(C)CC2(O)C(F)(F)F)cc1 (stereo not given)	53%	.	.	.	.	.
O=C(Nc1nnc(-c2cc(Cl)ccc2Cl)o1)c1ccco1	10%	6%	16µM*	7	?	12%
Cc1ccc([C@H]2C[C@@H](O)[C@H](n3cc(-c4ccc(F)cc4)nn3)CN2C(=O)c2cccs2)cc1	-5%	?	15µM*	-19	?	?
NC(=O)CSc1nc2ccccc2n1Cc1ccccc1F	0%	-15%	?	-5	-25%	-7%
COc1ccc(Cc2nnc(Nc3ccc(C)cc3)o2)cc1OC	24%	?	6.5µM*	-24	8.2µM*	-6%
CCN1c2cc(C(=O)Nc3cccc(OC)c3)ccc2C(=O)N2CCCCC21 (stereo not given)	-11%	.	.	.	.	.
COc1ccccc1OCCCCCNCCO	4%	20%[9.24 µM]	-9%	-2	-14%	-14%
Cn1c(=O)c2c(nc(NCc3cccnc3)n2Cc2cccc(C(F)(F)F)c2)n(C)c1=O	1%	2%[9.24 µM]	7.3µM*	-10	18µM*	21µM*
Cc1ccc(C(=O)N[C@@H]2CN(C)C[C@H]2CN(C)C)s1	93%	.	.	.	.	.
Cc1c(-c2ccccc2)c(=O)oc2c(CN3CCOCC3)c(O)ccc12	-27%	.	?	.	?	.
O=C(COc1coc(CN2CCN(c3ccc(F)cc3)CC2)cc1=O)NC1CCCCC1	-11%	-11%	7.3µM*	0	?	-1%
CC(C)c1ccccc1NC(=O)C=C1CCCCC1	29%	.	.	.	.	.
O=C(NCC(c1ccco1)N1CCc2ccccc2C1)c1ccc([N+](=O)[O-])cc1 (stereo not given)	.	-4%	23µM*	3	?	-9%
CC1=C(C(=O)OCc2ccccc2)C(c2cccc([N+](=O)[O-])c2)NC(=O)N1 (stereo not given)	?	-1%	18µM*	-2	?	7%
COc1ccc(NC(=S)Nc2ccc(F)cc2)cc1	-4%	2%	26µM*	-13	?	3%
CCN(Cc1ccccc1)Cc1cc(=O)oc2ccc(C)cc12	3%	.	.	.	.	.
Cn1c(=O)c2c(nc(Br)n2Cc2ccc(Br)cc2)n(C)c1=O	9%	.	.	.	.	.
O=C(CSc1c(Cl)cccc1Cl)NC1CCCc2ccccc21 (stereo not given)	?	-2%	?	20	?	-22%
Cc1cccc(C(=O)NC(=S)NNC(=O)COc2ccc(Cl)cc2)c1	35µM*	-12%	?	26	?	-17%
C=C1[C@H](CO)[C@@H](O)C[C@@H]1n1cnc2c(=O)[nH]c(N)nc21	.	.	0.0053µM*	.	0.0084µM*	.
COc1ccc(C)c2sc(NC(=O)CCS(=O)(=O)c3ccccc3)nc12	-19%	?	16µM*	-90*	23µM*	-10%
COC(=O)c1sc(Nc2ccccc2)nc1C	-8%	12%	-10%	9	-18%	-2%
Cc1c(CC(=O)Nc2ccc(CCO)cc2)c(=O)oc2cc(O)ccc12	0%	.	.	.	.	.
SMILES	12-LOX inh	HT1080 IDH1KD tx	DT40 TDP1 no CPT	IL-1B inflam inh	TDP1 cell CPT	HT1080-NT tox
O=C(c1ccc(C(F)(F)F)cc1)N1CC[C@H]2COC(=O)N2c2cc(F)ccc2C1	14%[176 µM]	.	.	.	.	.
O=C(O)C1(Nc2ccccc2Cl)CCCC1	0%	12%	-7%	13	6%	18%
CC(C)C(=O)NCC12CCCC=C1N(C)C(=O)CC2 (stereo not given)	32%	.	.	.	.	.
COc1cccc(N2C(C(C)=O)=NN(c3ccccc3)C2c2ccc(N3CCOCC3)cc2)c1 (stereo not given)	-8%	-11%	16µM*	5	18µM*	-16%
Nc1cccc(-c2nc3cc(S(=O)(=O)c4ccc5oc(-c6cccc(N)c6)nc5c4)ccc3o2)c1	-8%	?	?	-1	8.2µM*	?
CC(=O)c1cccc(OCc2cc(C(=O)N(C)CCc3ccccn3)no2)c1	?	0%	?	16	?	-4%
O=C(COc1ccc2ccccc2c1)Nc1cnc2ccccc2c1	-5%	.	.	.	.	.
O=C(Nc1cccc2ncccc12)c1ccc(Br)c([N+](=O)[O-])c1	-5%	-13%	?	-108*	?	-16%
Cc1nnc(Cc2ccccc2)c2n[nH]c(C)c12	14%	-13%	0.73µM*	-19	0.73µM*	-4%
O=C(Cc1c(F)cccc1Cl)Nc1cccc(S(=O)(=O)NC2=NCCCCC2)c1	3%	14%	-14%	-9	-25%	8%
Cc1ncc(C(=O)NCc2cc3n(n2)CCCN(C2CCCCC2)C3)s1	82%	.	.	.	.	.
COc1ccc(/C=C/C(=O)c2ccccc2)cc1Cn1nnc2ccccc21	0%	?	23µM*	-99*	?	?
O=[N+]([O-])c1ccc2nc(-c3ccccc3[N+](=O)[O-])[nH]c2c1	1%	-7%	-12%	?	0%	-13%
Cc1cccc(CNC(=O)c2ccc(NC(=O)N3CCSc4ccccc43)cc2)c1	1%	.	9.2µM*	.	16µM*	.
CCCCc1c(O)nc(SCC(=O)c2ccccc2)n(-c2ccccc2)c1=O	0%	7%	2.6µM*	25	2.9µM*	2%
